# USP7 block – blocks human USP7 ubiquitin-rhodamine cleavage; Q93009; purified USP7, Ub-rhodamine cleavage fluorescence; inhibition, % at 20 µM; 47,000 compounds, 0.3% hits
# USP8 inh – inhibitors of human USP8 deubiquitinase | P40818 | purified USP8, Ub-rhodamine cleavage fluorescence, 30 min | inhibition, % at 20 µM | 47,000 compounds, 4.2% hits
# USP10 block – inhibitors of human USP10 deubiquitinase; Q14694; purified USP10, Ub-rhodamine fluorescence, 60 min; inhibition, % at 20 µM; 47,000 compounds, 1.1% hits
# UCHL1 block – human UCHL1 deubiquitinase inhibition; AID 1645859; inhibition, % at 20 µM; 47,000 compounds, 0.2% hits; purified UCHL1, Ub-rhodamine cleavage fluorescence
# OTUD3 block – inhibitors of human OTUD3 deubiquitinase | Q5T2D3 | purified OTUD3, Ub-rhodamine fluorescence, 2 h | inhibition, % at 25 µM | 47,000 compounds, 0.7% hits | AID 1645858
# Active calls of the source: *. Sampled rows, rich in hits. Any-hit rate of the full collection: about 4.9%. Rule as the data show it: active = inhibition above about 30%; inactive = the rest.
SMILES,USP7 block,USP8 inh,USP10 block,UCHL1 block,OTUD3 block
O=c1c2nnn(-c3ccccc3)c2ncn1Cc1cccc(F)c1,-2,17,4,-2,-10
Cc1cc(NC(=O)COc2ccc3oc4c(c3c2)CCCC4)n(-c2ccccc2)n1,10,19,39*,2,1
CC1(C(=O)NCc2ccc(F)cc2)CN(S(C)(=O)=O)CC(=O)N1c1cccc(F)c1 (stereo unspecified),-12,-2,0,-1,-5
CC(=O)N1Cc2cc(C)ccc2OC2(CCN(CC(=O)NCCc3ccccc3)CC2)C1,0,-3,-4,3,1
Cc1ccc(C(=O)Nc2ccc3nccnc3c2)cc1,2,-1,0,0,6
Cc1c(OCC(=O)NCC(=O)N2CCC3(O)CCCCC3C2)ccc2c3c(c(=O)oc12)CCCC3 (stereo unspecified),-4,1,-4,-1,41*
COc1ccccc1N(C(=O)c1ccco1)C(C(=O)NC1CCCC1)c1cccnc1 (stereo unspecified),1,18,0,0,8
Cc1ccccc1NC(=O)Cn1cccc1-c1nnc(C2CCC2)o1,-21,3,-2,-4,-4
O=C(Cn1cc(C(=O)c2ccccc2)c(=O)c2cc3c(cc21)OCCO3)Nc1ccc2c(c1)OCO2,-1,16,9,-3,-7
CC(NC(=O)C1(c2ccc(F)cc2)CCCC1)c1nc2ccccc2[nH]1 (stereo unspecified),-4,1,0,1,-16
Cc1ccc2nc(-c3ccccc3O)c(Nc3ccc(Cl)cc3)n2c1,-5,76*,6,0,6
Cc1sc(NC(=O)c2cccnc2)nc1-c1ccc2c(c1)NC(=O)CO2,4,31*,3,3,16
O=C(NCc1ccc(F)cc1)c1noc2c1CCc1sccc1-2,-8,1,3,0,-6
O=C(O)c1cn(-c2ccccc2)nc1-c1cccc([N+](=O)[O-])c1,-5,3,5,0,2
CC(=O)NS(=O)(=O)c1ccc(NC(=O)/C=C/c2cn(-c3ccccc3)nc2-c2ccccc2)cc1,41*,65*,63*,12,9
COc1ccc(NC(=O)Cn2c(=O)n(CCCCC(=O)NCc3ccco3)c(=O)c3ccccc32)cc1Cl,3,1,59*,1,6
CCOC(=O)N1CCC(NC(=O)c2cc(C(=O)Nc3ccc(S(=O)(=O)N4CCCCC4)cc3)ccc2CO)CC1,8,-12,32*,6,39*
Cc1ccc(NC(=O)C(=O)c2cn(CC(=O)N3CCOCC3)c3ccccc23)cc1F,-2,-22,-1,-5,-12
COC(=O)c1ccccc1NC(=O)CSc1nnc(CNc2ccc(F)cc2)n1CC1CCCO1 (stereo unspecified),-4,96*,9,6,10
COc1ccc(Cl)cc1NC(=O)Cn1c(=O)n(CCC(=O)N2CCc3ccccc3C2)c(=O)c2ccccc21,2,34*,5,6,16
Cc1cccc(Nc2nc(C)c(C(=O)NCc3cccnc3)s2)n1,3,-5,-4,1,6
CNc1cnc(CC2CCCN(S(=O)(=O)c3cn[nH]c3)CC2)cn1 (stereo unspecified),0,-4,0,-3,-4
CCOc1cc(N2CCOCC2)c(OCC)cc1NC(=O)COC(=O)c1ccc2ncsc2c1,1,3,-1,-1,0
O=C(Cc1cccc2ccccc12)NCc1ccc(F)cc1,-25,-13,-4,-1,-14
O=c1cc(-c2ccc(O)c(O)c2)oc2cc(O[C@@H]3O[C@H](CO)[C@@H](O)[C@H](O)[C@H]3O)cc(O)c12,36*,27,52*,31*,97*
SMILES,USP7 block,USP8 inh,USP10 block,UCHL1 block,OTUD3 block
COc1cc(OC)nc(N2CCC(C(=O)N3CCN(Cc4ccccc4)CC3)CC2)n1,2,4,-3,3,2
Cc1cccnc1NC(=O)c1noc2c1CCc1sccc1-2,4,4,2,-1,4
CC(C)N1CC[C@@H]2[C@H]1C(=O)NC[C@H](CCC(=O)N1CCN(c3ccccn3)CC1)N2C,-4,62*,0,10,16
CN1[C@@H](CCC(=O)N2CCN(c3ccccn3)CC2)CNC(=O)[C@@H]2[C@H]1CCN2Cc1ccc(CO)o1,0,-11,-1,-2,-8
COc1ccc(COc2ccc3c(C)c(CC(=O)N4CC[C@@]5(O)CCCC[C@H]5C4)c(=O)oc3c2)cc1,4,34*,62*,-3,8
Cc1ccc(NC(=O)CCC(=O)N(c2ccccc2)c2ccccc2)cc1,-43,8,8,1,7
COc1ccc(C)cc1NC(=O)Nc1nnc(CC(=O)NCc2ccccc2)s1,14,38*,19,3,2
COc1ccc(CC(=O)N2C[C@H]3N(C)C(=O)c4ccccc4C(=O)[C@@]3(C)C2)cc1,-1,8,1,2,-4
CCOc1ncccc1C(=O)Nc1ccnn1Cc1ccccc1,0,1,50*,-2,2
COc1cc(C(C)=O)ccc1OCC(=O)Nc1cccc(-c2nc3ccccc3[nH]2)c1,-2,-10,-5,-1,-29
NS(=O)(=O)c1ccc(CCNC(=O)c2cc(-c3ccc4c(c3)OCO4)nc3ccccc23)cc1,-9,31*,16,4,-12
Fc1ccc(-c2cc3n(c2)CCc2cc4c(cc2-3)OCO4)cc1,-19,47*,-4,-15,-35
COc1cccc(-n2ccc(=O)c(-c3nc(-c4ccccc4Cl)no3)n2)c1,-19,68*,3,1,23
O=C(NC1CCCC1)C(c1ccncc1)N(C(=O)c1ccco1)c1ccc2c(c1)OCCO2 (stereo unspecified),-3,48*,-6,3,4
Cc1cc(C)c(NC(=O)Cn2c(SCc3cccc(F)c3)nc3cccnc32)c(C)c1,22,57*,12,3,18
CC(C)N1CC[C@@H]2[C@H]1C(=O)NC[C@H](CCC(=O)N1CCOCC1)N2C,0,10,2,0,-3
Cc1ccc(C(=O)Nc2ncn(CC(=O)Nc3ccccc3F)n2)cc1,5,-21,1,2,6
Cc1ccc(OCC(=O)Nc2ccc3c(c2)CN(C(=O)c2ccco2)CC3)cc1,-25,33*,17,6,30
CC(=O)N1CC2(CCN(C(=O)c3ccccn3)CC2)Nc2ccccc21,4,-4,-1,1,-2
COc1ccc(-c2nn(-c3ccccc3)c3[nH]c(=O)c(CNc4ccc5c(c4)OCCO5)cc23)cc1OC,31*,78*,23,17,-4
CCN1CCN(C(=O)c2cc3occc3c(Nc3ccc(OC)cc3)n2)CC1,0,-2,2,-3,-4
NS(=O)(=O)c1ccc(NC(=O)c2ccc3c(c2)CC(c2ccccc2)OC3=O)cc1 (stereo unspecified),0,1,14,2,0
CC(C(=O)Nc1ccc2[nH]c(=O)[nH]c2c1)N1CCCCCC1 (stereo unspecified),4,3,0,0,-1
COc1ccc(NC(=O)Cn2c(=O)n(CCCC(=O)NC3CCCC3)c(=O)c3cc(Cl)ccc32)c(OC)c1,9,7,31*,3,16
O=C(CCCCCn1c(=O)c2sccc2n(CC(=O)c2ccc(Cl)c(Cl)c2)c1=O)NCc1ccc2c(c1)OCO2,13,89*,46*,-2,19

# Screens deposited in PubChem by Buhrlage Lab, Dana-Farber Cancer Institute and Novartis Institutes for BioMedical Research (Cambridge, Mass).
